Results filed as inconclusive are left out. Where a call stands in place of a potency, no number is given. Calls of active or inactive are those of the source. Unless noted, calls follow the shape of the full dose curve.
What was measured:
[1] = qHTS assay to identify small molecule antagonists of the sonic hedgehog signaling (Shh) pathway (AID 1259369); also: nearly all actives have a fitted effect of over 45% in size; also: potency is read from the fitted curve at half-maximal effect
In short: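 NIH/3T3 stable Gli1-Luc clone, 2,000 cells/well, 4hr settle; cpd + conditioned medium 24hr; Luc reagent 30min RT; luminescence.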

[2] = target: Estrogen receptor beta (Homo sapiens) (UniProt Q92731); assay: qHTS assay to identify small molecule agonists of the estrogen receptor beta (ER-beta) signaling pathway (AID 1259377; active = well fitted activation curve with a large enough effect in the signal ratio in the repeat runs, not every such curve was filed as active; the % refers to the signal ratio)
Chain of Estrogen receptor beta (Homo sapiens) (Q92731 whole entry, looked up): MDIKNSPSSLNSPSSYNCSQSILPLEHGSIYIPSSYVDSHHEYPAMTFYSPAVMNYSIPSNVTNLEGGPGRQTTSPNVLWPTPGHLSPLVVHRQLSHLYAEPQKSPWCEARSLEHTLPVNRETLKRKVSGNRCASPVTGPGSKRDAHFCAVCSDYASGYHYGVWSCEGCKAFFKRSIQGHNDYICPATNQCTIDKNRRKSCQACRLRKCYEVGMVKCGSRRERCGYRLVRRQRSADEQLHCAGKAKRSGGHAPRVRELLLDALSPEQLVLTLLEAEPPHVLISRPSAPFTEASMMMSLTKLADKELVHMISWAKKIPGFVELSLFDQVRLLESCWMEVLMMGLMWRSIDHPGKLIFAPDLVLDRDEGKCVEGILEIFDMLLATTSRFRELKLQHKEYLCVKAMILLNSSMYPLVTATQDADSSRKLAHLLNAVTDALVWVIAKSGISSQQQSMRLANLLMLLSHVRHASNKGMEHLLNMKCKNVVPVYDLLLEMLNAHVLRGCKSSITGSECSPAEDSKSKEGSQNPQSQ
In short: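 In HEK293T cells bearing a UAS-beta-lactamase reporter under ER-beta control, DMSO-delivered compounds were incubated for 16 hr at 37C. Activity was detected as fluorescence 2 hours after LiveBLAzer B/G FRET substrate addition.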

[3] = target: Estrogen receptor beta (Homo sapiens) (UniProt Q92731); assay: qHTS assay to identify small molecule antagonists of the estrogen receptor beta (ER-beta) signaling pathway (AID 1259378; active = well fitted inhibition curve with a large enough effect in the signal ratio in the repeat runs, not every such curve was filed as active; the % refers to the signal ratio)
In short: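 ER-beta-UAS-bla HEK293T cells in 2% charcoal-stripped FBS medium treated with compound plus 1nM final 17-beta-estradiol for 16 hr at 37C. Beta-lactamase reporter read by FRET substrate fluorescence after 2 hours at room temperature.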

[4] = qHTS assay to identify small molecule agonists of the androgen receptor (AR) signaling pathway in the presence of an antagonist - cell viability counter screen (AID 1259379; active = well fitted curve in the direction sought with a large enough effect in the repeat runs; an effect the other way counts as inactive or inconclusive;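 also: MDA-kb2 human breast cancer cells carrying an MMTV luciferase reporter; series mostly up to about 92 µM; nearly all actives have a fitted effect of over 25% in size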)
In short: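 MDA-kb2 viability measured by CellTiter-Fluor fluorescence in the same wells as the luciferase signal; nilutamide 3.0uM final; 15-point compound titration; 16 hr at 37C.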

[5] = qHTS assay to identify small molecule agonists of the estrogen receptor beta (ER-beta) signaling pathway - cell viability counter screen (AID 1259380; active = well fitted curve in the direction sought with a large enough effect in the repeat runs; an effect the other way counts as inactive or inconclusive; also: nearly all actives have a fitted effect of over 30% in size; also: potency is read from the fitted curve at half-maximal effect)
In short: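 Measured: luminescence from CellTiter-Glo after 30 min at room temperature, added to wells already read for the LiveBLAzer FRET reporter (2 hr substrate); ER-beta-UAS-bla HEK293T cells had 16 hr compound treatment at 37C, 5% CO2.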

[6] = target: Androgen receptor (Homo sapiens) (UniProt P10275); assay: qHTS assay to identify small molecule agonists of the androgen receptor (AR) signaling pathway in the presence of an antagonist (AID 1259381); also: nearly all actives have a fitted effect of over 15% in size
Chain of Androgen receptor (Homo sapiens) (P10275 whole entry, looked up): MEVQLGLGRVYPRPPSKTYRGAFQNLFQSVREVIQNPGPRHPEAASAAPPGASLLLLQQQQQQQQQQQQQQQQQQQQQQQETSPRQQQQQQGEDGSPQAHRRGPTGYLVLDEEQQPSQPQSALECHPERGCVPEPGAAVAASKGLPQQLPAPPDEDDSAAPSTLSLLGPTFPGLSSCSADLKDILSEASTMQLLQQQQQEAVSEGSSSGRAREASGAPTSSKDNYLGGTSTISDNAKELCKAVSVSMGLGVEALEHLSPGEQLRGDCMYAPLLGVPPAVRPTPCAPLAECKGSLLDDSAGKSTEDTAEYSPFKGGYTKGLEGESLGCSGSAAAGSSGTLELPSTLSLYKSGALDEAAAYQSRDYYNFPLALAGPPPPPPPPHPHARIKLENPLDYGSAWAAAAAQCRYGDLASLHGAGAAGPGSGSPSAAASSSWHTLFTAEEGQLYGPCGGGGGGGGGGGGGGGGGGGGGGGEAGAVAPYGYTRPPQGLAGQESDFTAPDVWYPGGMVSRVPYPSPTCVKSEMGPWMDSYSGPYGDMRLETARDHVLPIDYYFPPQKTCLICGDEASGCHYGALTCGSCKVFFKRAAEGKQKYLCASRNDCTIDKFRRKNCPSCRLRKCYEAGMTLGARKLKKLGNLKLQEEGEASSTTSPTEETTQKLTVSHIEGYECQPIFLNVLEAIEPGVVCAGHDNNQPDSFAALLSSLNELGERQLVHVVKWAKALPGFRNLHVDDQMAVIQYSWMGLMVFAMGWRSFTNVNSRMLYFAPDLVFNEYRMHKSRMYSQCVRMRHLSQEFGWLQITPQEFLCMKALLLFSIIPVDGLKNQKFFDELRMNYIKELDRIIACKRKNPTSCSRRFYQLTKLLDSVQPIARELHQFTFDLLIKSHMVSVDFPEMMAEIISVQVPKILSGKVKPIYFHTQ
In short: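 Luminescent ONE-Glo read, 30min at room temperature, follows 16hr compound exposure (15 concentrations) of MDA-kb2 cells at 37C, 0% CO2, with nilutamide added at 3.0uM final.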

[7] = qHTS assay to identify small molecule antagonists of the estrogen receptor beta (ER-beta) signaling pathway - cell viability counter screen (AID 1259382; active = well fitted curve in the direction sought with a large enough effect in the repeat runs; an effect the other way counts as inactive or inconclusive; also: series mostly up to about 92 µM; nearly all actives have a fitted effect of over 55% in size)
In short: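 Readout: luminescence, CellTiter-Glo, same wells as bla assay. System: ER-beta-UAS-bla GripTite HEK293T, 2% charcoal-stripped FBS. Exposure: compounds plus 1nM 17-beta-estradiol, 16 hr, 37C.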

[8] = target: Estrogen receptor (Homo sapiens) (UniProt P03372); assay: qHTS assay to identify small molecule agonists of the estrogen receptor alpha (ER-alpha) signaling pathway in the presence of an antagonist (AID 1259383); also: top concentration of the series differs between compounds; nearly all actives have a fitted effect of over 15% in size
Chain of Estrogen receptor (Homo sapiens) (P03372 whole entry, looked up): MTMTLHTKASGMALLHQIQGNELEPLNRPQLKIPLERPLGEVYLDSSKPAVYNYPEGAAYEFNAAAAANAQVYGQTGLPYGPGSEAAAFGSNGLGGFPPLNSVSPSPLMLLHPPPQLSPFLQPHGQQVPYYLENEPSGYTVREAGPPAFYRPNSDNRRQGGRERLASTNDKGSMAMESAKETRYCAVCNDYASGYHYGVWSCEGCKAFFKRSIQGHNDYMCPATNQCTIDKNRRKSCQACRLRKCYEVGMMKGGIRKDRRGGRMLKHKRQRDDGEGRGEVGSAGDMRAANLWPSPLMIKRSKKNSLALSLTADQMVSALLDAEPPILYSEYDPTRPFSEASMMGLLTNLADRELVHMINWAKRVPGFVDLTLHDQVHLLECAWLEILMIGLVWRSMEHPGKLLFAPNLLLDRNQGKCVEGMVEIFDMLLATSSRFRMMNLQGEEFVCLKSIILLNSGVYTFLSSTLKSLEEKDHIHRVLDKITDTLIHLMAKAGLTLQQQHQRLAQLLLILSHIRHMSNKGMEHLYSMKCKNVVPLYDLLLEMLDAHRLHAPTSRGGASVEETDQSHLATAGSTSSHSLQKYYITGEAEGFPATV
In short: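 Quantitative HTS confirmation: compounds titrated at 15 concentrations onto estrogen-deprived VM7Luc4E2 cells carrying a four-ERE luciferase construct, with ICI-182,780 present at 10.0nM final. Signal is luminescence after 22hr exposure.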

[9] = qHTS assay to identify small molecule agonists or antagonists of the thyroid stimulating hormone receptor (TSHR) signaling pathway - wild type cell line counter screen (AID 1259384)
In short: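 Wild-type Hek293 cells, 800/well, 18 h at 37C, then compound with Ro20-1724 for 30 min RT. cAMP by HTRF (cAMP-d2/anti-cAMP cryptate), 1 h RT, fluorescence read. 15 concentrations, triplicates.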

[10] = target: Thyrotropin receptor (Homo sapiens) (UniProt P16473); assay: qHTS assay to identify small molecule antagonists of the thyroid stimulating hormone receptor (TSHR) signaling pathway (AID 1259385); also: nearly all actives have a fitted effect of over 20% in size
Chain of Thyrotropin receptor (Homo sapiens) (P16473 whole entry, looked up): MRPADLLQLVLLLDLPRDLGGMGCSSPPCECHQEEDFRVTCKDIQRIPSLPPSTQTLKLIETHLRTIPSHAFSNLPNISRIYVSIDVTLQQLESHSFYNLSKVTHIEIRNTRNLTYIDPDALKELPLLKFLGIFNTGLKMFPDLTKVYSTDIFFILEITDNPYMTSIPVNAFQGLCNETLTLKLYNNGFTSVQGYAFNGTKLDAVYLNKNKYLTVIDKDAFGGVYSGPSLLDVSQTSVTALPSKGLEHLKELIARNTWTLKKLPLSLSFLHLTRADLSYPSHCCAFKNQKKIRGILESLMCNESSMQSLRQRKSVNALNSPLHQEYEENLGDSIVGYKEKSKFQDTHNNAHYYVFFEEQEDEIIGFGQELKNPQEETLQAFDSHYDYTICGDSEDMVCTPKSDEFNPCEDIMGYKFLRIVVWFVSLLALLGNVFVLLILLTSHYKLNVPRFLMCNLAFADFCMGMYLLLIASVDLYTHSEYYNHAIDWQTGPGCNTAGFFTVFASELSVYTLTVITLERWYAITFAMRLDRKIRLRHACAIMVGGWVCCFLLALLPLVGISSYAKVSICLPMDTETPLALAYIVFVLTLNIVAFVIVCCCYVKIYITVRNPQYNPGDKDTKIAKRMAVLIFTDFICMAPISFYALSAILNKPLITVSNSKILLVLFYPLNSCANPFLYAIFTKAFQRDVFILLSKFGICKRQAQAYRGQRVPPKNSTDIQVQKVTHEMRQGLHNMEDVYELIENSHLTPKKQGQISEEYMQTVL
In short: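 TSHR-HEK293 cells (800/well) plated 18 h, then compounds with Ro20-1724 and TSH at 1.5 ng/mL final, 30 min at room temperature. cAMP quantified by HTRF (cAMP-d2/anti-cAMP-cryptate, 1 h); 15 concentrations in triplicate.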

[11] = qHTS assay to identify small molecule agonists of the estrogen receptor alpha (ER-alpha) signaling pathway in the presence of an antagonist - cell viability counter screen (AID 1259386; active = well fitted curve in the direction sought with a large enough effect in the repeat runs; an effect the other way counts as inactive or inconclusive;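 also: series mostly up to about 92 µM; cells exposed to compounds for 22 h at 37 °C before the viability read; nearly all actives have a fitted effect of over 30% in size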)
In short: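 The test measures whether compounds kill ER-alpha reporter cells (VM7Luc4E2) under antagonist co-treatment (ICI-182,780, 10.0nM). Fluorescence from CellTiter-Fluor is read after a 22hr exposure.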

[12] = target: Progesterone receptor (Homo sapiens) (UniProt P06401); assay: qHTS assay to identify small molecule agonists of the progesterone receptor (PR) signaling pathway (AID 1346784); also: nearly all actives have a fitted effect of over 30% in size
Chain of Progesterone receptor (Homo sapiens) (P06401 whole entry, looked up): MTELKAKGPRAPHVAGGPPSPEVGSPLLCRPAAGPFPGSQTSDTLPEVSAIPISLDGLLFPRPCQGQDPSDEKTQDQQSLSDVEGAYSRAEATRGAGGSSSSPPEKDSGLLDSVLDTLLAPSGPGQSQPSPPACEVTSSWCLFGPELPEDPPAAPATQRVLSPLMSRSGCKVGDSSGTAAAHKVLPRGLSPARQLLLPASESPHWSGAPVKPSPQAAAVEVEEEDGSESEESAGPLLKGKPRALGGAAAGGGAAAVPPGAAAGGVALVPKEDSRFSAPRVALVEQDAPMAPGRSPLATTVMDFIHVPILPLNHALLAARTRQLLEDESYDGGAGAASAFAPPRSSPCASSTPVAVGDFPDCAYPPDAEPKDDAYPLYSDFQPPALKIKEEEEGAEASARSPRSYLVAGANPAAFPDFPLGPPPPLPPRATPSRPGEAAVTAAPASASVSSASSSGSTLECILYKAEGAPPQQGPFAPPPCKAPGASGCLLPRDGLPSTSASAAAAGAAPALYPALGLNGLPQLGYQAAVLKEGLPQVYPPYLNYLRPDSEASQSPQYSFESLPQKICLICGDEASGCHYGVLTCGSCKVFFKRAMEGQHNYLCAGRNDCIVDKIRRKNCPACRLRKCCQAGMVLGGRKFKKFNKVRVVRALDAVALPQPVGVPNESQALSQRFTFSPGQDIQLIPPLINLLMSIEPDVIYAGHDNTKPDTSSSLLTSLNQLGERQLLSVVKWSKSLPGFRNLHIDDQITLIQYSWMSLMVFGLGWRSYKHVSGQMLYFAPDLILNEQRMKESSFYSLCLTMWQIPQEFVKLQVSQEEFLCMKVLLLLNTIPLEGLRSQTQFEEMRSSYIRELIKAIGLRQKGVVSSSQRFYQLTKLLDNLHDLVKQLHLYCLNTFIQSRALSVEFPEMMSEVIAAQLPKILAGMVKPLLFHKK
In short: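 Using charcoal-stripped serum (2%) to limit endogenous steroids, PR-UAS-bla HEK 293T cells received compounds for 16 hr at 37C after 6 hr plating; beta-lactamase FRET fluorescence was recorded following 2 hr substrate loading at room temperature.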

[13] = target: Progesterone receptor (Homo sapiens) (UniProt P06401); assay: qHTS assay to identify small molecule antagonists of the progesterone receptor (PR) signaling pathway (AID 1346795; active = well fitted inhibition curve with a large enough effect in the signal ratio in the repeat runs, not every such curve was filed as active; the % refers to the signal ratio; also: potency is read from the fitted curve at half-maximal effect)
In short: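 Inhibition of R5020-induced (1 nM final) beta-lactamase reporter signal in PR-UAS-bla HEK293T cells was scored by FRET fluorescence after overnight (16 hr) compound treatment.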

[14] = qHTS assay to identify small molecule antagonists of the progesterone receptor (PR) signaling pathway - cell viability counter screen (AID 1346798; active = well fitted curve in the direction sought with a large enough effect in the repeat runs; an effect the other way counts as inactive or inconclusive; also: series mostly up to about 92 µM; nearly all actives have a fitted effect of over 50% in size)
In short: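 ATP content as viability readout: CellTiter-Glo luminescence, 30 min room temperature, in PR-UAS-bla HEK293T cells after 16 hr compound/R5020 treatment at 37C and 5% CO2.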

[15] = qHTS assay to identify small molecule agonists of the progesterone receptor (PR) signaling pathway - cell viability counter screen (AID 1346799); also: nearly all actives have a fitted effect of over 45% in size
In short: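 Cytotoxicity in PR-bla HEK293T cells: 16 h compound, 37C; CellTiter-Glo added post-FRET read; luminescence after 30 min RT.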

[16] = qHTS assay to identify small molecule antagonists of the TGF-beta/Smad signaling pathway - cell viability counter screen (AID 1346824; active = well fitted curve in the direction sought with a large enough effect in the repeat runs; an effect the other way counts as inactive or inconclusive; also: nearly all actives have a fitted effect of over 50% in size)
In short: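 SBE-bla HEK 293T cells, incubated overnight, then compound plus 0.25 ng/mL TGF-beta1 (stock added) for 5 hr at 37 C. Viability was read in the same wells by CellTiter-Glo luminescence after 30 min at room temperature.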

[17] = qHTS assay to identify small molecule agonists of the TGF-beta/Smad signaling pathway - cell viability counter screen (AID 1346829; active = well fitted curve in the direction sought with a large enough effect in the repeat runs; an effect the other way counts as inactive or inconclusive; also: top concentration of the series differs between compounds; nearly all actives have a fitted effect of over 45% in size)
In short: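 SBE-bla HEK 293T cells plated overnight, compound exposure 5 hr at 37 C. Viability read in the same wells by CellTiter-Glo luminescence after 30 min at room temperature, following the beta-lactamase read.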

[18] = qHTS assay to identify small molecule agonists of the TGF-beta/Smad signaling pathway (AID 1346859; active = well fitted activation curve with a large enough effect in the signal ratio in the repeat runs, not every such curve was filed as active; the % refers to the signal ratio; also: series mostly up to about 77 µM)
In short: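 Stable Smad binding element-beta-lactamase HEK 293T cells; 5 hr compound exposure at 37 C under 5% CO2; 2 hr room-temperature substrate step; fluorescence excited at 405 nm, collected at 460 nm and 530 nm.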

[19] = target: Thyrotropin-releasing hormone receptor (Homo sapiens) (UniProt P34981); assay: qHTS assay to identify small molecule antagonists of the thyrotropin-releasing hormone receptor (TRHR) signaling pathway (AID 1346877; active = well fitted inhibition curve with a large enough effect in the repeat runs, not every such curve was filed as active; also: series mostly up to about 51 µM)
Chain of Thyrotropin-releasing hormone receptor (Homo sapiens) (P34981 whole entry, looked up): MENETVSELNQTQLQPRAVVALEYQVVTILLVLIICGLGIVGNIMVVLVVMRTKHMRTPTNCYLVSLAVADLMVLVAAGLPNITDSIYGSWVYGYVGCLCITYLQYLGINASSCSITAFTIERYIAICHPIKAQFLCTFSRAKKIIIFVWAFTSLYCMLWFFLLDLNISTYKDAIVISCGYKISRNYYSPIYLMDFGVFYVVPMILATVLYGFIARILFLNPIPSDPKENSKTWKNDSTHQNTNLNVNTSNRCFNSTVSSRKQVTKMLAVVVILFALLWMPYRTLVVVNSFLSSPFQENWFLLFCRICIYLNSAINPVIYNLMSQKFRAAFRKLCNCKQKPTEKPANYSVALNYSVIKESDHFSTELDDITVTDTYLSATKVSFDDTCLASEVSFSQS
In short: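 Overnight-plated (18 h, 37 °C) HEK293 cells expressing TRHR were dye-loaded 2 h, treated with compound, then stimulated with TRH at 1 nM final. Fluorescence intensity was captured every second for 3 min.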

[20] = target: Thyrotropin-releasing hormone receptor (Homo sapiens) (UniProt P34981); assay: qHTS assay to identify small molecule agonists of the thyrotropin-releasing hormone receptor (TRHR) signaling pathway (AID 1346891);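 also: HEK293 cells expressing TRHR with calcium dye readout; series mostly up to about 58 µM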
In short: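 In 1536-format, 1500 TRHR-Hek293 cells per well grew 18 h, took up calcium dye for 2 h at 37 °C, received compound, and were read kinetically; 15-point titrations, triplicates.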

Compound	Potency [1]	Potency [2]	Potency [3]	Potency [4]	Potency [5]	outcome [6]	Potency [7]	Potency [8]	outcome [9]	Potency [10]	Potency [11]	Potency [12]	Potency [13]	Potency [14]	Potency [15]	Potency [16]	Potency [17]	Potency [18]	Potency [19]	outcome [20]
Clc1sc(Cl)c(Cl)c1Cl	inactive	inactive	inactive	inactive	inactive	inactive	inactive	inactive	inactive	inactive	inactive	inactive	inactive	inactive	inactive	inactive	inactive	inactive	inactive	inactive
CCOC(=O)NNc1ccc(N(CC)CC(C)O)nn1 (stereo not given)	inactive	inactive	inactive	inactive	inactive	–	inactive	inactive	inactive	inactive	inactive	–	inactive	inactive	inactive	inactive	inactive	inactive	inactive	inactive
CC(C(=O)O)c1ccc2c(c1)[nH]c1ccc(Cl)cc12 (stereo not given)	inactive	inactive	inactive	inactive	29.8 µM (active)	–	inactive	inactive	inactive	inactive	inactive	–	inactive	inactive	–	inactive	inactive	–	inactive	inactive
C=Cc1ccccc1C=C	inactive	inactive	inactive	inactive	inactive	–	inactive	inactive	inactive	inactive	–	inactive	inactive	inactive	–	inactive	inactive	inactive	inactive	inactive
OC[C@@H](O)[C@@H](O)CO	inactive	inactive	inactive	inactive	inactive	–	inactive	inactive	inactive	inactive	–	inactive	inactive	inactive	inactive	inactive	inactive	inactive	inactive	inactive
CCc1cccc(CC)c1NC(=O)CN(CC(=O)O)CC(=O)O	inactive	inactive	inactive	inactive	inactive	–	inactive	inactive	inactive	inactive	inactive	inactive	inactive	inactive	inactive	inactive	–	inactive	inactive	inactive
Cc1cccc(C)c1NC(=O)c1ccc(N)cc1	inactive	inactive	inactive	inactive	–	inactive	inactive	inactive	inactive	inactive	inactive	inactive	inactive	inactive	inactive	inactive	inactive	inactive	–	–
CC(CO)Oc1ccccc1 (stereo not given)	inactive	inactive	inactive	inactive	inactive	inactive	inactive	inactive	inactive	inactive	inactive	inactive	inactive	inactive	inactive	inactive	inactive	inactive	inactive	inactive
C[Si](Cl)(c1ccccc1)c1ccccc1	inactive	inactive	–	inactive	inactive	–	inactive	inactive	inactive	inactive	inactive	–	29.9 µM (active)	inactive	–	–	inactive	inactive	–	–
CC(C)(C)NSc1nc2ccccc2s1	inactive	–	inactive	inactive	inactive	inactive	inactive	inactive	inactive	inactive	–	–	inactive	inactive	inactive	inactive	inactive	inactive	–	–
CCCCCCCC/C=C\CCCCCCCCN	inactive	–	inactive	inactive	inactive	–	inactive	inactive	inactive	inactive	inactive	inactive	inactive	inactive	–	inactive	–	inactive	inactive	inactive
CCOC(=O)c1ccc(C2CCC(NC[C@H](O)COc3ccc(O)c(NS(C)(=O)=O)c3)CC2)cc1 (stereo not given in full)	10 µM (active)	inactive	–	–	50.2 µM (active)	–	–	–	–	–	inactive	inactive	–	–	inactive	–	–	–	–	–
C=C(C)c1cccc(C(=C)C)c1	inactive	–	inactive	inactive	inactive	–	inactive	inactive	inactive	inactive	inactive	inactive	inactive	inactive	–	–	inactive	inactive	inactive	inactive
[Cu+]	inactive	–	inactive	inactive	inactive	–	inactive	inactive	inactive	–	–	inactive	inactive	inactive	inactive	inactive	inactive	inactive	–	–
NC(=O)c1cccc([N+](=O)[O-])c1	inactive	–	inactive	inactive	inactive	inactive	inactive	inactive	inactive	inactive	inactive	inactive	inactive	inactive	inactive	–	inactive	inactive	inactive	inactive
CC/C=C\CCCCCO	inactive	–	inactive	inactive	inactive	–	inactive	–	inactive	inactive	inactive	inactive	inactive	inactive	inactive	–	–	inactive	–	–

Source: PubChem BioAssay (Tox21)
